Screening data from PubChem BioAssay.
Only some compounds are listed: those with a hit (about 2.3% of all), similar ones and a draw of the others.
Pol iota inh – qHTS for Inhibitors of Polymerase Iota | DNA polymerase iota (Homo sapiens), Q9UNA4 | Potency, µM (doses to about 115 µM), actives largely listed as inhibitors | Pol iota fluorescent replication assay, 10 min | 1% of 390,000 active
Target sequence (Q9UNA4 whole entry, looked up): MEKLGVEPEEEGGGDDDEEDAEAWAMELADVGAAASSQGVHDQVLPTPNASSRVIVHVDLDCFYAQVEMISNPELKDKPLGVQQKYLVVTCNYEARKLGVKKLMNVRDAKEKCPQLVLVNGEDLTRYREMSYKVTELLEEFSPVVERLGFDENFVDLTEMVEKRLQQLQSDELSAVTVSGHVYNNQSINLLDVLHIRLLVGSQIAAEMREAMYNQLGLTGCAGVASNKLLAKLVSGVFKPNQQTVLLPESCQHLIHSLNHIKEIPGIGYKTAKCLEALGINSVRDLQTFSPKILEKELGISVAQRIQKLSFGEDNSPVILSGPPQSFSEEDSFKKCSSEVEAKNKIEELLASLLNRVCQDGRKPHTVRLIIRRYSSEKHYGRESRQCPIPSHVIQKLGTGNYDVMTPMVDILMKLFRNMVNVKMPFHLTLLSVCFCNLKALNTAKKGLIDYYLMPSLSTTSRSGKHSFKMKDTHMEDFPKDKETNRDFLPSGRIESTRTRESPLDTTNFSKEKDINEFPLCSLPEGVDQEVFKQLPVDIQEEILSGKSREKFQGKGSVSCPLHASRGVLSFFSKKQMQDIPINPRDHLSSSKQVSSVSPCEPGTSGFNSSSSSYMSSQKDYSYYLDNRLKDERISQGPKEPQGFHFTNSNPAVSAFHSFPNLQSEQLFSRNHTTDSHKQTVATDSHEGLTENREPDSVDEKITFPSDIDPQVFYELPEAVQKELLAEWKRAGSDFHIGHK
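Pol iota at 10 nM preincubated 15 min with compounds at room temperature; reaction started with fluorescent substrate, 50 nM final. Fluorescence read kinetically at 0 and 10 min; buffer-only wells as negative control.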
Pol beta inh – qHTS Assay for Inhibitors of DNA Polymerase Beta; Potency, µM (top dose mostly 114 µM), hits mostly inhibitors; Pol beta primer extension/strand displacement, fluorescence kinetic; 1.3% of 340,000 active; P06746
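10 nM enzyme + cpd, 15 min RT; start with substrate 50 nM final; read 0 min and after 10 min RT. Corrected, normalized data; 4-parameter Hill curve fit.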
POLH inh – qHTS for Inhibitors of Polymerase Eta. recombinant Pol eta, fluorescent DNA replication assay. Potency, µM (series often up to 114 µM), most hits filed as inhibitors. 1.2% of 390,000 active. AID 588591, 2011
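Fluorescent replication assay: 50 nM final substrate added after a 15 min room-temperature compound preincubation with 10 nM enzyme. Signal taken at 0 min and again at 10 min.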
WRN inhibitor – qHTS for Inhibitors of WRN Helicase; Bifunctional 3'-5' exonuclease/ATP-dependent helicase WRN (Homo sapiens), Q14191; WRN helicase unwinding, fluorescent forked duplex, kinetic; Potency, µM (series often up to 114 µM), usual class: inhibitors; 0.46% of 360,000 active; further: nearly all actives have a fitted effect of over 55% in size
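Primary qHTS, 1536-well format. 20 nM WRN + compound, 15 min RT; start with 100 nM forked fluorophore/quencher duplex, 2 mM ATP (final); kinetic read ex 525/em 598 nm.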
POLK inh – qHTS for Inhibitors of Polymerase Kappa | DNA polymerase kappa (Homo sapiens), Q9UBT6 | purified Pol kappa, fluorescent DNA synthesis assay, 10 min | Potency, µM (series often up to 107 µM), usual class: inhibitors | 0.53% of 400,000 active
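Activity was followed as the change in fluorescence between reads at 0 and 10 min after starting the reaction with 50 nM substrate. Beforehand, 10 nM polymerase had been preincubated with compound for 15 min at room temperature.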
Numbers stand for hits; ! = not active in a repeat; [ ] = dose if it differs, or a comment. The call rests on the fitted dose curve; in most records, active means well fitted curve in the direction sought with a large enough effect; inconclusive means small, poorly fitted or top-dose-only effect, or another doubt; inactive means no such curve, though single readings can be large; an effect the other way counts as inactive or inconclusive.

O=C(O)CCCN1C(=O)/C(=C/c2ccncc2)SC1=S was read as Pol iota inh inconclusive, Pol beta inh inactive, POLH inh inactive, WRN inhibitor inactive and POLK inh inactive.
Screening Cc1ccc(NC(=O)CCn2c(=O)c3cccn3c3ccccc32)c(C)c1 returned Pol iota inh 89µM, Pol beta inh inactive, POLH inh inactive, WRN inhibitor inactive and POLK inh inactive.
For Cc1ccc(C(=O)N/N=C/c2c(O)ccc3ccccc23)cn1 the results were Pol iota inh inconclusive, Pol beta inh 50µM, POLH inh 50µM, WRN inhibitor inactive[11.6 µM] and POLK inh inactive.
Screening CN1CCN(c2ccc(-c3nc(-c4ccccc4)no3)cc2[N+](=O)[O-])CC1 returned Pol iota inh inactive, Pol beta inh inactive, POLH inh inactive and POLK inh inactive.
For CCc1ccc(OCC(=O)NNC(=O)Cc2cccs2)cc1 the results were Pol iota inh inactive, Pol beta inh 20µM, POLH inh inconclusive, WRN inhibitor inactive[11.6 µM] and POLK inh inactive.
`COc1cc(/C=C/c2cncc(/C=C/c3cc(OC)c(OC)c(OC)c3)c2)cc(OC)c1OC` gave Pol iota inh inactive and POLK inh inactive.
`O=C(Nc1ccc(S(=O)(=O)Nc2nccs2)cc1)c1ccncc1` gave WRN inhibitor inactive.
CC1(C)S[C@@H]2[C@H](NC(=O)[C@H](N)c3ccccc3)C(=O)N2[C@H]1C(=O)O was read as Pol iota inh 28µM, Pol beta inh inconclusive, POLH inh 10µM, WRN inhibitor inactive and POLK inh 22µM!.
COc1ccccc1N(C(=O)CCl)c1cn(C(C)=O)c2ccccc12 was read as Pol iota inh inactive, Pol beta inh inactive, POLH inh 44.7µM, WRN inhibitor inactive and POLK inh inactive.
`N#Cc1ccc(S(=O)(=O)N2CCC(Oc3cccc(C(F)(F)F)c3)CC2)cc1` gave Pol iota inh inactive, Pol beta inh inactive, POLH inh inactive and POLK inh inactive.
For COc1ccc(OCC(=O)Nc2ccccc2Cl)cc1 the results were Pol iota inh inactive, Pol beta inh 18µM, POLH inh inactive, WRN inhibitor inactive and POLK inh inactive.
`O=C1C=C(c2ccccc2)OC(c2ccccc2)O1` (stereo unspecified) gave Pol iota inh inactive, Pol beta inh 11µM, POLH inh inactive, WRN inhibitor inactive and POLK inh inactive.
O=S(=O)(NCCc1cn(S(=O)(=O)c2ccccc2)c2ccccc12)c1ccccc1 was read as Pol iota inh inactive and POLK inh inactive.
`COc1ccc(CN(CCCN)c2ccc(Br)cn2)cc1` gave Pol iota inh inactive and POLK inh inactive.
Screening CCCNc1nc(Nc2ccc([N+](=O)[O-])cc2)nc(N2CCOCC2)n1 returned Pol iota inh inactive and POLK inh inactive.
`CO/N=C(\C(=O)N[C@@H]1C(=O)N2C(C(=O)O)=C(COC(N)=O)CS[C@H]12)c1ccco1` gave Pol iota inh 40µM, Pol beta inh inconclusive, POLH inh 2.5µM, WRN inhibitor inactive and POLK inh inconclusive.
`COc1ccccc1N1CCN(c2ncnc3c2cnn3-c2cc(Cl)ccc2C)CC1` gave Pol iota inh inactive, Pol beta inh inactive, POLH inh inactive and POLK inh inactive.
For Cc1ccc(-n2ccc(=O)c(C(=O)Nc3ccc(S(=O)(=O)Nc4nccc(C)n4)cc3)n2)cc1 the results were Pol iota inh inconclusive, Pol beta inh inactive, POLH inh 40µM, WRN inhibitor inactive and POLK inh inactive.
`COc1nc(N)nc(NC(=O)c2cccs2)c1N=O` gave Pol iota inh 28µM, POLH inh inactive, WRN inhibitor inconclusive and POLK inh inactive.
Screening CC(=O)c1cccc(NC(=O)c2nc3ccccc3n(C)c2=O)c1 returned Pol iota inh inactive, Pol beta inh inactive, POLH inh inactive and POLK inh inactive.
Screening COc1ccc(Nc2nn3c(=O)c4cc5c(cc4nc3s2)OCO5)c(OC)c1 returned Pol iota inh inactive, Pol beta inh 3.5µM, POLH inh inconclusive and POLK inh inactive.
For O=C(Cc1ccccc1Nc1c(Cl)cccc1Cl)OCO/N=[N+](\[O-])N1CCCC1 the results were Pol iota inh inconclusive and POLK inh inactive.
Screening C/C(=N/NC(=O)CNC(=O)/C=C/c1ccco1)c1ccc(Cl)cc1 returned Pol iota inh inactive, Pol beta inh 22µM, POLH inh inactive, WRN inhibitor inactive and POLK inh inactive.
CC1CCN(Cc2c(O)ccc3c2O/C(=C\c2ccco2)C3=O)CC1 was read as Pol iota inh inconclusive, Pol beta inh 11µM, POLH inh 56µM, WRN inhibitor inconclusive and POLK inh inconclusive.
`COc1ccc(OCC(=O)Nc2ccccc2OC)cc1` gave Pol iota inh inactive, Pol beta inh inactive, POLH inh inactive, WRN inhibitor inactive and POLK inh inactive.
For C[C@H]1C(=O)N(S(=O)(=O)c2ccccc2[N+](=O)[O-])[C@H]1c1ccc(-c2ccccc2)cc1 the results were Pol iota inh inconclusive and POLK inh inactive.
Screening O=C(NCc1cccnc1)[C@@H]1CC=C[C@@H]2CCN(C3CCCCC3)C(=O)[C@@H]21 returned Pol iota inh inactive and POLK inh inactive.
CCc1ccc(OCC(=O)NC(=S)Nc2ccc(C)cc2C)c(Br)c1 was read as Pol iota inh 79.4µM, Pol beta inh inactive, POLH inh inactive, WRN inhibitor inactive and POLK inh inactive.
Screening Nn1cnnc1N/N=C\c1ccc(-c2ccccc2[N+](=O)[O-])o1 returned Pol iota inh 2.8µM, Pol beta inh inactive, POLH inh inactive, WRN inhibitor inactive and POLK inh inactive.
For C[C@H](NC(=O)OC(C)(C)C)C(=O)c1ccco1 the results were Pol iota inh inactive and POLK inh inactive.
